In PubChem BioAssay (NCI):
Compounds without any hit were thinned out: in the full panel of roughly 83,000, 20% have a hit.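 How to read the values: 0–100, growth inhibition (40 = 60% inhibited); 0, no net growth; -100 to 0, cell death (-40 = 40% of starting cells died; -100 = all dead).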 Unmarked numbers belong to inactive results. Active and inactive are the calls of the source. Rule for the calls: active = growth percent below 10; inactive = the rest.

Columns and labels:
Experiment in all cases: NCI-60 one-dose screen, 48 h (100 = growth as untreated, 0 = no growth, -100 = all killed)
Conditions in all cases: 10 µM unless noted
[1] = system: HCT-15 colon
[2] = system: HT29 colon
[3] = system: SNB-75 CNS
[4] = system: SNB-19 CNS
[5] = system: U251 CNS
[6] = system: PC-3 prostate
[7] = system: SK-MEL-5 melanoma
[8] = system: UACC-62 melanoma
[9] = system: LOX IMVI melanoma
[10] = system: SK-MEL-28 melanoma
[11] = system: SK-MEL-2 melanoma
[12] = system: EKVX NSCLC
[13] = system: SN12C renal
[14] = system: UO-31 renal
[15] = system: TK-10 renal
[16] = system: ACHN renal
[17] = system: CAKI-1 renal
[18] = system: CCRF-CEM leukemia
[19] = system: MOLT-4 leukemia

## CCCCCCCCOc1ccc(/C=N/Nc2cc(C)nc3ccc(Br)cc23)cc1
[1]
  growth: 21%
[2]
  growth: 11.9%
[3]
  growth: 20%
[4]
  growth: 76.1%
[5]
  growth: 16.5%
[6]
  growth: 60.8%
[7]
  growth: 76.9%
[8]
  growth: 92.7%
[9]
  growth: 22.4%
[10]
  growth: 80.9%
[11]
  growth: 96.2%
[12]
  growth: 85%
[13]
  growth: 68.2%
[14]
  growth: 64.7%
[15]
  growth: 90.3%
[16]
  growth: 52.1%
[17]
  growth: 84.1%
[18]
  growth: 7.66% (active)
[19]
  growth: 58%

## COc1cccc(-c2nc3occn3c2-c2ccnc(NCCNS(=O)(=O)c3cccc4ccccc34)n2)c1
[1]
  growth: 103%
[2]
  growth: 96.7%
[3]
  growth: 103%
[4]
  growth: 97.8%
[5]
  growth: 108%
[6]
  growth: 99.6%
[7]
  growth: 98.8%
[8]
  growth: 93.7%
[9]
  growth: 102%
[10]
  growth: 115%
[11]
  growth: 107%
[12]
  growth: 114%
[13]
  growth: 103%
[14]
  growth: 85.7%
[15]
  growth: 123%
[16]
  growth: 99.6%
[17]
  growth: 86.6%
[18]
  growth: 123%
[19]
  growth: 97.4%

## Nc1nc(Nc2ccccc2SSc2ccccc2Nc2nc(N)nc(-c3cccs3)n2)nc(-c2ccsc2)n1
[1]
  growth: 56.7%
[2]
  growth: 98.7%
[3]
  growth: 98.3%
[4]
  growth: 87.7%
[5]
  growth: 53.1%
[6]
  growth: 57.2%
[7]
  growth: 94.7%
[8]
  growth: 71%
[9]
  growth: 35.9%
[10]
  growth: 98.7%
[11]
  growth: 99.1%
[12]
  growth: 77.3%
[13]
  growth: 27.3%
[14]
  growth: -45.5% (active)
[15]
  growth: 118%
[16]
  growth: 65.3%
[17]
  growth: 20%
[18]
  growth: 60.5%
[19]
  growth: 63.2%

## COC(=O)/C=C1\S/C(=N\NC(=O)c2cc3ccc2/C=C\c2ccc(cc2)/C=C\3)N(c2ccccc2)C1=O
[1]
  growth: 0.337% (active)
[2]
  growth: -13.1% (active)
[3]
  growth: 45.7%
[4]
  growth: 39.9%
[5]
  growth: 15.8%
[6]
  growth: -35.9% (active)
[7]
  growth: 69.3%
[8]
  growth: 25.2%
[9]
  growth: -27.8% (active)
[10]
  growth: 82.5%
[11]
  growth: 87%
[12]
  growth: 59%
[13]
  growth: 22.5%
[14]
  growth: 58.5%
[15]
  growth: 15.2%
[16]
  growth: 49.3%
[17]
  growth: 69.3%
[18]
  growth: 13%
[19]
  growth: 3.03% (active)

## CCOC(=O)CSc1nc2ccccc2c(=O)n1Cc1ccc(S(N)(=O)=O)cc1
[1]
  growth: 100%
[2]
  growth: 105%
[3]
  growth: 85.8%
[4]
  growth: 99.2%
[5]
  growth: 97.5%
[6]
  growth: 91.7%
[7]
  growth: 100%
[8]
  growth: 94.4%
[9]
  growth: 95.9%
[10]
  growth: 104%
[11]
  growth: 111%
[12]
  growth: 97.1%
[13]
  growth: 99.5%
[14]
  growth: 84.3%
[15]
  growth: 98.7%
[16]
  growth: 102%
[17]
  growth: 91.3%
[18]
  growth: 97.1%
[19]
  growth: 104%

## CC(Sc1nc2sc3c(c2c(=O)n1-c1ccc(Cl)cc1)CCCC3)C(=O)Nc1nc(-c2ccc(Br)cc2)cs1 (centres undefined)
[1]
  growth: 95.4%
[2]
  growth: 94.7%
[3]
  growth: 95.9%
[4]
  growth: 96.6%
[5]
  growth: 97.2%
[6]
  growth: 95.6%
[7]
  growth: 97.4%
[8]
  growth: 88.9%
[9]
  growth: 96.3%
[10]
  growth: 105%
[11]
  growth: 101%
[12]
  growth: 90.1%
[13]
  growth: 96.8%
[14]
  growth: 81.5%
[15]
  growth: 99.5%
[16]
  growth: 106%
[17]
  growth: 94.4%
[18]
  growth: 105%
[19]
  growth: 94.1%

## C#CCNC(=O)[C@]1(C)CC[C@]2(C)CC[C@@H]3C(=CC[C@H]4[C@@]3(C)CC[C@H]3C(C)(C)C(=O)CC[C@]43C)[C@@H]2C1
[1]
  growth: 98%
[2]
  growth: 93.1%
[3]
  growth: 102%
[4]
  growth: 102%
[5]
  growth: 99.1%
[6]
  growth: 64.6%
[7]
  growth: 93.3%
[8]
  growth: 83.2%
[9]
  growth: 96.2%
[10]
  growth: 102%
[11]
  growth: 96.2%
[12]
  growth: 100%
[13]
  growth: 97.9%
[14]
  growth: 80.5%
[15]
  growth: 86.4%
[16]
  growth: 98%
[17]
  growth: 83.1%
[18]
  growth: 69.4%
[19]
  growth: 93.1%

## CCCOC(=O)N[C@H]1CCc2cc(OC)c(OC)c(OC)c2-c2ccc(SC)c(=O)cc21
[1]
  growth: 14.8%
[2]
  growth: 14.2%
[3]
  growth: 34.3%
[4]
  growth: 36.2%
[5]
  growth: 19.6%
[6]
  growth: 29.5%
[7]
  growth: -14.6% (active)
[8]
  growth: 41.5%
[9]
  growth: 18.6%
[10]
  growth: 58.7%
[11]
  growth: 50.8%
[12]
  growth: 51.5%
[13]
  growth: 29.5%
[14]
  growth: 38.3%
[15]
  growth: 48.2%
[16]
  growth: 27.8%
[17]
  growth: 19.8%
[18]
  growth: 4.23% (active)
[19]
  growth: 7.04% (active)

## O=[N+]([O-])CC(c1ccccc1)c1c[nH]c2ccccc12 (centres undefined)
[1]
  growth: 26.5%
[2]
  growth: 12.5%
[3]
  growth: 27.2%
[4]
  growth: 58%
[5]
  growth: 35.7%
[6]
  growth: 86.1%
[7]
  growth: 50.9%
[8]
  growth: 35%
[9]
  growth: 45.5%
[10]
  growth: 59.9%
[11]
  growth: 22.8%
[12]
  growth: 67%
[13]
  growth: 52.8%
[14]
  growth: 67.3%
[15]
  growth: 69.7%
[16]
  growth: 71.1%
[17]
  growth: 42%
[18]
  growth: 46.9%
[19]
  growth: 27.4%

## Cc1ccc(-c2[nH][nH]c(=O)c2-c2nc3ccccc3s2)cc1
[1]
  growth: 99.1%
[2]
  growth: 104%
[3]
  growth: 79.4%
[4]
  growth: 97.9%
[5]
  growth: 103%
[6]
  growth: 96.9%
[7]
  growth: 102%
[8]
  growth: 95.9%
[9]
  growth: 95.7%
[10]
  growth: 111%
[11]
  growth: 108%
[12]
  growth: 97.4%
[13]
  growth: 98.7%
[14]
  growth: 78.7%
[15]
  growth: 107%
[16]
  growth: 97.3%
[17]
  growth: 88.7%
[18]
  growth: 93.3%
[19]
  growth: 100%

## C=C(C)[C@@H]1CC[C@]2(C(=O)N3CCN(C)CC3)CC[C@]3(C)[C@H](CC[C@@H]4[C@@]5(C)C/C(=C/c6cccnc6)C(=O)C(C)(C)[C@@H]5CC[C@]43C)[C@@H]12
[1]
  growth: 44.5%
[2]
  growth: 20.9%
[3]
  growth: 79.7%
[4]
  growth: 68.7%
[5]
  growth: 52.3%
[6]
  growth: 18.6%
[7]
  growth: 68.6%
[8]
  growth: 81.4%
[9]
  growth: 78.7%
[10]
  growth: 83.1%
[11]
  growth: 82.8%
[12]
  growth: 83.8%
[13]
  growth: 57.6%
[14]
  growth: 57.2%
[15]
  growth: 101%
[16]
  growth: 71.7%
[17]
  growth: 79.8%
[18]
  growth: 28.9%
[19]
  growth: 14.9%

## O=C1Nc2cc(-c3ccc(NC(=O)C4CC4)cc3)ccc2/C1=C/c1ccc[nH]1
[1]
  growth: 94.7%
[2]
  growth: 101%
[3]
  growth: 94.5%
[4]
  growth: 94.7%
[5]
  growth: 84%
[6]
  growth: 104%
[7]
  growth: 98.6%
[8]
  growth: 110%
[9]
  growth: 95.1%
[10]
  growth: 119%
[11]
  growth: 109%
[12]
  growth: 47.6%
[13]
  growth: 97.8%
[14]
  growth: 80.2%
[15]
  growth: 115%
[16]
  growth: 106%
[17]
  growth: 102%
[18]
  growth: 98.7%
[19]
  growth: 94.7%

## COc1cc2oc(-c3cccc(C(=O)Nc4ccc(Cl)cc4)c3)cc(=O)c2c(O)c1OC
[1]
  growth: 70.2%
[2]
  growth: 66.2%
[3]
  growth: 24.4%
[4]
  growth: 28.4%
[5]
  growth: 23%
[6]
  growth: 55.1%
[7]
  growth: 58.7%
[8]
  growth: 42.7%
[9]
  growth: 69.8%
[10]
  growth: 67.8%
[11]
  growth: 83.1%
[12]
  growth: 77.2%
[13]
  growth: 41.5%
[14]
  growth: 47%
[15]
  growth: 75.5%
[16]
  growth: 33.4%
[17]
  growth: 55%
[18]
  growth: 75.6%
[19]
  growth: 74.1%

## COc1ccccc1/C(C)=N/NC(=O)CSc1nc2ccccc2c(=O)n1Cc1ccc(S(N)(=O)=O)cc1
[1]
  growth: 97.6%
[2]
  growth: 114%
[3]
  growth: 89.7%
[4]
  growth: 93.3%
[5]
  growth: 103%
[6]
  growth: 111%
[7]
  growth: 97.5%
[8]
  growth: 97.4%
[9]
  growth: 89.9%
[10]
  growth: 114%
[11]
  growth: 106%
[12]
  growth: 85.6%
[13]
  growth: 102%
[14]
  growth: 77.3%
[15]
  growth: 96.1%
[16]
  growth: 105%
[17]
  growth: 85.4%
[18]
  growth: 94.5%
[19]
  growth: 97%

## Cc1cc2nc3c4cc(C=O)ccc4n(CCN(C)C)c3nc2cc1C
[1]
  growth: 2.81% (active)
[2]
  growth: 6.7% (active)
[3]
  growth: 28.2%
[4]
  growth: 28.1%
[5]
  growth: 16.8%
[6]
  growth: 15.5%
[7]
  growth: 6.63% (active)
[8]
  growth: 21.5%
[9]
  growth: -40.5% (active)
[10]
  growth: 37.1%
[11]
  growth: 11.7%
[12]
  growth: 25.4%
[13]
  growth: 20.5%
[14]
  growth: -28.6% (active)
[15]
  growth: 23.2%
[16]
  growth: -15% (active)
[17]
  growth: 3.46% (active)
[18]
  growth: 21.7%
[19]
  growth: 9.19% (active)

## C=C(C)[C@@H]1CC[C@]2(CN)CC[C@]3(C)[C@H](CC[C@@H]4[C@@]5(C)CCCNC(C)(C)[C@@H]5CC[C@]43C)[C@@H]12
[1]
  growth: -92.4% (active)
[2]
  growth: -85.8% (active)
[3]
  growth: -27.7% (active)
[4]
  growth: -58.5% (active)
[5]
  growth: -89.7% (active)
[6]
  growth: -10.5% (active)
[7]
  growth: -9.72% (active)
[8]
  growth: 29%
[9]
  growth: -98.3% (active)
[10]
  growth: -28.3% (active)
[11]
  growth: 6.75% (active)
[12]
  growth: 6.81% (active)
[13]
  growth: -25.5% (active)
[14]
  growth: 5.31% (active)
[15]
  growth: -10.6% (active)
[16]
  growth: -91.8% (active)
[17]
  growth: -94.5% (active)
[18]
  growth: -27.4% (active)
[19]
  growth: -45.4% (active)
